What was measured:
Assay in all cases: PBM binding z-score (relative to random genomic background probes); higher = stronger binding; sequences stand for … in GC…GCGATTGACAGCGTAGAATGAAGG
[1] = test system: PPARg:RXRa DBDmut IVT, anti-RXR (DBD mutation: RXRa K156A/R161A, NR concentration 270 nM, RXRa partner concentration 90 nM)
Outline: (§1)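 The probes on custom Agilent 4×180K protein-binding microarrays were double-stranded, with 34-nt variable regions bearing direct-repeat seeds, single-nucleotide variants, half-site ablations and random human genomic background sequences. Incubation lasted 1 h with ligand-free nuclear receptor dimers in PBS pH 7.4, 2% milk, 0.02% Triton X-100, 1 mM DTT, 0.2 mg/mL BSA and 0.4 mg/ml salmon testes DNA. Antibodies against each partner (one per run) detected bound dimers, and fluorescence scans were regression-normalized. Binding z-scores take the random background probes as reference.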

[2] = test system: PPARg:RXRa IVT, anti-PPARg (NR concentration 270 nM, RXRa partner concentration 90 nM)
Outline: as §1

[3] = test system: PPARg DBDmut:RXRa IVT, anti-PPARg (DBD mutation: PPARg1 K132A/R137A, NR concentration 270 nM, RXRa partner concentration 90 nM)
Outline: as §1

[4] = test system: PPARg DBDmut IVT, anti-PPARg (DBD mutation: PPARg1 K132A/R137A, NR concentration 270 nM)
Outline: as §1

[5] = test system: PPARg homodimer (NR concentration 180 nM)
Outline: as §1

[6] = test system: PXR:RXRa (NR concentration 270 nM, RXRa partner concentration 90 nM)
Outline: as §1

[7] = test system: PXR homodimer (NR concentration 270 nM)
Outline: as §1

[8] = test system: RARa:RXR (NR concentration 270 nM, RXRa partner concentration 90 nM)
Outline: as §1

[9] = test system: RARa homodimer (NR concentration 270 nM)
Outline: as §1

[10] = test system: RARb:RXRa (NR concentration 270 nM, RXRa partner concentration 90 nM)
Outline: as §1

Sequence	PBM binding z-score [1]	PBM binding z-score [2]	PBM binding z-score [3]	PBM binding z-score [4]	PBM binding z-score [5]	PBM binding z-score [6]	PBM binding z-score [7]	PBM binding z-score [8]	PBM binding z-score [9]	PBM binding z-score [10]
TCGATTAGGTTACCAATGGGGCATTCAGCTTTCT	2.52	1.4	0.217	0.237	0.366	0.467	-0.59	0.557	-0.505	1.44
TAGCCTAGGTCAGACCGGGCCAGTATACGCTATA	0.42	1.13	-0.551	-1.06	0.235	0.913	-0.412	1.14	-1.16	3
CCTTACGGGTCACTGATAGGTTATAGCATTTGGA	3.46	3.73	1.18	0.0564	2.47	3.6	0.321	4.43	1.27	4.02
CCTTACGGCTCACTGACAGGTTATAGCATTTGGA	0.701	-0.612	0.0543	-0.0527	0.157	0.158	0.192	0.669	0.331	0.0996
ACTATTAGTTGAGACGAGGGCAAGCGATAGGTTG	0.296	0.365	0.712	0.625	0.663	1.05	0.306	0.73	0.56	0.659
ACTATTAGGTGAGACGAGGGCAACCGATAGGTTG	4.85	3.95	1.23	0.854	1.46	2.81	0.453	1.39	0.564	1.64
TATACATGGTCAAAGGCCAGAGTACGAATGTCGA	-0.282	1.86	1.66	0.812	0.786	0.255	0.252	0.943	0.241	1.6
AGAACGAGGCCACGCTGAGTTGATAGCAGAGTAG	3.08	2.31	0.24	0.0825	-0.457	-0.0371	-0.451	-0.283	-0.379	1.17
AGAATGAGGTTGAGATCAGGGAAACAGAATACAT	-0.749	-0.0669	0.897	0.0775	0.146	0.154	0.387	0.681	0.16	0.263
CCGACTGGGGCATAAGGTTACCCTAAGCCAGCCC	2.4	2.69	-0.367	-1.53	-0.0921	0.213	-0.708	1.1	-0.511	1.26
AGAACGGGGGCAATGAGTTGATAGCACGGGTGGC	4.36	5.56	9.77	9.9	1.96	3.74	6.38	2.68	1.18	3.02
CCTTCCGGGTCACTCCAGGTTATAGCATCGGAGT	3.76	4.8	0.383	-0.795	1.88	4.83	0.335	3.65	0.518	3.77
GCGACTGGGGCAAAGCAGGTGACCATAAGGTTGG	4.22	3.65	-0.66	-0.849	0.17	-0.318	-0.7	0.805	-0.538	0.913
TGTTGTAGATCAATAGAGGTTAAGAAAGTGCGCT	-0.0957	0.893	1.29	1.09	1.38	3.29	0.289	1.76	1.61	1.01
AGTCAAAGTTCAGGACGAGCTAACGTAAAGCACG	-0.565	1.33	0.323	-0.197	1.5	1.98	0.743	1.88	0.728	4.11
ATATCTAGGTTACATCCGGGTCATTCAGGCTATG	7.39	7.41	3.31	3.16	2.49	3.62	3.73	3.4	1.99	2.63
CGTCAGAGTTCAAGGTAACGTAACAGAAAGCAGC	0.546	0.936	-0.0239	0.226	2.34	4.5	2.86	3.31	0.785	4.36
GCTATTAGTTGAAAGGGCAAACGAATGATTCTCG	0.582	1.18	0.0539	0.507	1.19	0.938	0.57	1.52	1.28	2.04
ACAGACAGGTGAGTGAAGGTAACTCAACTGGACG	0.567	0.507	-0.777	-0.0154	-0.369	-0.316	-0.108	0.0758	-0.165	0.486

Sequence	PBM binding z-score [1]	PBM binding z-score [2]	PBM binding z-score [3]	PBM binding z-score [4]	PBM binding z-score [5]	PBM binding z-score [6]	PBM binding z-score [7]	PBM binding z-score [8]	PBM binding z-score [9]	PBM binding z-score [10]
TTACCAAGGTGAGCTGAGGTCATTGATCCAACTC	1.49	2.8	-0.00582	-0.0839	1.23	6.15	3.42	4.75	0.362	3.44
CAAACTAGGTCAATGGTCAAAGTCGAGCCAACCA	8.19	8.52	2.18	0.945	1.27	1.38	0.195	2.25	0.441	3.9
TAGCCTAGGTCATGGGTCAGTATACCACGCGAAC	1.91	4.28	1.25	0.834	2.55	2.92	0.237	4.22	0.889	4.1
CGAACGAGGGCATGAGATGATAGCAAATGCCGAT	2.91	1.69	0.746	-0.282	0.685	0.00253	-0.206	0.422	0.183	1.79
CCTGCTGGGCCAAAGGTCATTGATTCCAATGCTC	1.56	4.42	-0.0348	0.037	3.9	5.43	1.15	6.18	0.602	4.63
CGAACTAGGTAAGAACAGGACAGTGAAGGATGAT	3.73	2.52	0.465	0.0684	0.00147	-0.257	-0.137	-0.362	-0.184	-0.143
CGTCAAAGTTCAATTAAGGTAACGTAAAGCACGC	0.465	2	1.09	1.89	3.06	5.26	3.98	3.88	1.69	4.78
CGAATTAGGTCAAGGACAGTGAATCTCCGCACGC	8.12	8.06	3.79	1.82	1.89	1.28	0.205	2.79	0.19	4.18
TCGAGTAGGTTGGTCGGGGCATTCAGCCAACATA	0.51	-0.219	-0.384	-1.1	-0.0818	0.102	-0.155	0.0862	-0.932	0.117
ATATGTAGGTTATGGGGTCATTCAGTTTGCGCAT	7.59	7.35	1.83	2.58	3.35	6.12	11.7	6.45	2.37	3.54
TCTTGTAGATCAAACGTTAAGAAAGCCGAAGCCT	2.23	0.376	0.781	0.516	-0.0553	0.00909	-0.155	0.0712	-0.409	-0.19
ATTTCTAGGTAAGACTCAGTTCAGTGAAGAACGC	4.54	2.6	1.64	1.76	1.66	1.39	1.8	0.607	2.29	0.674
AGGACGAGGGCACGCTGAGTTGATAGCAGAGTAG	2.52	2.08	-0.0685	-0.533	0.511	1.31	0.265	0.618	-0.58	2.68
AGAATGAGGTTACCAAAGAACAGGGAAACGCTTG	3.61	3.21	0.635	0.163	0.531	1.06	0.0622	1.64	0.0488	2.11
ATCTCTCGGTAAAAGTTCAGTGAATCCCGAGGAT	-0.48	1.24	1.23	1.28	1.06	1.92	1.71	0.639	0.811	2.4
CAAACTACGTCACGAAAGGTCAAAGTCGAATGAC	0.398	2.49	1.4	1.92	3.68	5.52	1.91	6.35	2.63	4.43
CCTAGCTGGTCAGGAGGTCACACACCGGATATGA	0.695	2.85	0.353	0.266	3.15	4.2	0.691	4.65	0.568	3.67
GGAACGAGGGCAAAGTTGATAGTATCTGTCGACG	3.79	4.43	0.556	-0.544	0.557	1.12	0.156	1.66	-0.123	2.22
CTACCAAGGTGAACAAGGTCGTTGATTACTATTC	2.26	2.58	0.576	0.29	0.831	2.96	1.95	2.45	0.346	2.16

Source: the supplement of paper PMC6555819
